Several values for one entry are separate records, joined by “and”; a condition that tells them apart may be missing. Equal values may be shown once. Results filed as inconclusive are left out. Some structures have more than one record in an assay (separate samples or runs), and their calls can disagree. Activity calls are given as the source filed them. Calls come from the whole dose curve; as a rule, active = well fitted curve in the direction sought with a large enough effect; inconclusive = small, poorly fitted or top-dose-only effect, or another doubt; inactive = no such curve, though single readings can be large; an effect the other way counts as inactive or inconclusive.
How the values were obtained:
[1] = Viability qHTS for spleen associated tyrosine kinase inhibitor (SYKi) drug resistant MV4-11 cells (AID 1963824); conditions: SYKi-resistant MV4-11 viability, CellTiter-Glo, 72 h; series mostly up to 45 µM; note: nearly all actives have a fitted effect of over 35% in size
How it was run: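 SYK-inhibitor-resistant MV4-11 AML cells were seeded at 500 per well onto compound and cultured 72 hours (37 °C, 5% CO2). CellTiter-Glo was then added, and after 10 min at room temperature, luminescence gave viability.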

[2] = Quantitative highthroughput screen to assess conditional lethalithy of NOMO1 cells grown in RPMI1640 with untreated serum (RPMI+s) (AID 1963876); conditions: NOMO1 AML cells in RPMI+serum, CellTiter-Glo viability, 48 h; series mostly up to 45.8 µM; note: nearly all actives have a fitted effect of over 35% in size;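 for Viability: 100% = DMSO wells and 0% = empty wells without cells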
How it was run: (§1)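 Each medium arm—HPLM with 10% dialyzed FBS, or RPMI1640 with 5 mM glucose and 10% untreated or dialyzed FBS—was screened against an 11-point, 3-fold compound titration for 48 h at 37 °C, with CellTiter-Glo luminescence as endpoint.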

[3] = Quantitative highthroughput screen to assess conditional lethalithy of NOMO1 cells grown in RPMI1640 with dialyzed fetal bovine serum (RPMI+ds) (AID 1963877); conditions: NOMO1 in RPMI+dialyzed FBS viability, ATP luminescence, 48 h; series mostly up to 45.8 µM; note: nearly all actives have a fitted effect of over 30% in size;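 for Viability: 100% = DMSO control wells and 0% = empty wells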
How it was run: as §1

[4] = Quantitative highthroughput screen to assess conditional lethalithy of NOMO1 cells grown in Human Plasma-Like Medium with dialyzed fetal bovine serum (HPLM+ds) (AID 1963878); conditions: NOMO1 AML cells in HPLM+ds, CellTiter-Glo viability, 48 h; series mostly up to 45.8 µM; note: nearly all actives have a fitted effect of over 35% in size;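 for Viability: 100% = DMSO wells and 0% = empty wells on each plate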
How it was run: as §1

[5] = Quantitative highthroughput screen to assess conditional lethalithy of P12 Ichikawa cells grown in Human Plasma-Like Medium with dialyzed fetal bovine serum (HPLM+ds) (AID 1963879); conditions: ATP luminescence, 48 h; Potency: viability; series mostly up to 45.8 µM; note: nearly all actives have a fitted effect of over 35% in size
How it was run: as §1

[6] = Quantitative highthroughput screen to assess conditional lethalithy of P12 Ichikawa cells grown in RPMI1640 with dialyzed fetal bovine serum (RPMI+ds) (AID 1963880); conditions: ATP luminescence, 48 h; Potency: P12-Ichikawa viability; series mostly up to 45.8 µM; note: nearly all actives have a fitted effect of over 35% in size;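 for Viability: 100% = DMSO wells and 0% = empty wells on each plate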
How it was run: as §1

[7] = Quantitative highthroughput screen to assess conditional lethalithy of SEM cells grown in Human Plasma-Like Medium with dialyzed fetal bovine serum (HPLM+ds) (AID 1963882); conditions: SEM B-ALL cells in HPLM+ds, CellTiter-Glo viability, 48 h; series mostly up to 45.8 µM; note: nearly all actives have a fitted effect of over 35% in size
How it was run: as §1

[8] = Quantitative highthroughput screen to assess conditional lethalithy of SEM cells grown in RPMI1640 with unreated serum (RPMI+s) (AID 1963883); conditions: SEM B-ALL cells, CellTiter-Glo viability, 48 h; series mostly up to 45.8 µM; note: nearly all actives have a fitted effect of over 35% in size;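 for Viability: 100% = DMSO wells and 0% = empty wells without cells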
How it was run: as §1

[9] = Quantitative highthroughput screen to assess conditional lethalithy of SEM cells grown in RPMI1640 with dialyzed fetal bovine serum (RPMI+ds) (AID 1963884); conditions: SEM B-ALL cells, RPMI+dialyzed FBS, CellTiter-Glo viability, 48 h; series mostly up to 45.8 µM; note: nearly all actives have a fitted effect of over 35% in size;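 for Viability: 100% = DMSO control wells and 0% = empty wells without cells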
How it was run: as §1

[10] = Cellular viability qHTS for adrenocortical cancer (ACC) cell line SW-13 (AID 1963989); conditions: SW-13 ACC cells viability, CellTiter-Glo, 48 h; activity (max response): stronger effect = lower value; note: nearly all actives have a fitted effect of over 65% in size;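 for activity (max response): cells grown in serum-free medium with ITS supplement; % is set by controls: 0 for no effect and ±100 for the full control effect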
How it was run: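 Luminescent ATP read-out (CellTiter-Glo, 20 min at room temperature) measured metabolically competent SW-13 cells after 48 h compound treatment. Final concentrations spanned up to 46 uM; bortezomib served as positive control.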

[11] = Cellular viability qHTS for adrenocortical cancer (ACC) cell line NCI-H295R (AID 1963990); conditions: CellTiter-Glo ATP luminescence, 48 h; series mostly up to 46.1 µM; note: nearly all actives have a fitted effect of over 60% in size
How it was run: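 IC50 and maximal efficacy derive from four-parameter logistic modelling of titration curves, with reads scaled between DMSO-only wells (0%) and doxorubicin hydrochloride (100% inhibition). Compounds spanned up to 46 uM over 48 h.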

[12] = Quantitative highthroughput screen to assess conditional lethalithy of P12 Ichikawa cells grown in RPMI1640 with untreated serum (RPMI+s) (AID 1963881); conditions: ATP luminescence, 48 h; Potency: viability; series mostly up to 45.8 µM; note: nearly all actives have a fitted effect of over 35% in size;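 for Viability: 100% = DMSO wells and 0% = empty wells without cells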
How it was run: as §1
Potency is the fitted concentration of half-maximal effect.

CN(CCOc1ccc(CC2SC(=O)NC2=O)cc1)c1ccccn1 (stereo unspecified)
active: Potency [1] 13.3 µM
inactive: Potency [2] | Potency [3] | Potency [4] | Potency [5] | Potency [6] | Potency [7] | Potency [8] | Potency [9] | activity (max response) [10] -2.77% and -12.8% | Potency [11]

Nc1ccn([C@@H]2O[C@H](CO)[C@@H](O)C2O)c(=O)n1 (stereo partly specified)
active: Potency [1] 1.86 µM | Potency [4] 1.18 µM
inactive: Potency [2] | Potency [3] | Potency [5] | Potency [6] | Potency [11]

CCCCc1ccc(NS(=O)(=O)c2ccc(C)c(C(=O)N3CCN(c4cccc(C)c4C)CC3)c2)cc1
inactive: Potency [2] | Potency [3] | Potency [4] | Potency [5] | Potency [12] | Potency [7] | Potency [8] | Potency [9]
active: Potency [1] 42.8 µM

c1cc(N[C@@H]2CCNC2)nc(-c2cnc3ccc(-c4cn[nH]c4)cn23)c1
inactive: Potency [2] | Potency [11]
active: Potency [1] 0.0066 µM | Potency [3] 5.9 µM | Potency [10] 3.98 µM

CN(Cc1cc(Br)cc(Br)c1N)C1CCCCC1
inactive: Potency [2] | Potency [3] | Potency [5] | Potency [6] | Potency [12] | Potency [7] | Potency [8] | Potency [9]
active: Potency [1] 10.6 µM

COc1cccc(-c2cc(=O)c3ccccc3o2)c1N
inactive: Potency [2] | Potency [3] | Potency [5] | Potency [6] | Potency [12] | Potency [7] | Potency [9] | Potency [11]
active: Potency [1] 18.4 µM

NCCCC(N)(C(=O)O)C(F)F (stereo unspecified)
inactive: Potency [1] | Potency [2] | Potency [3] | Potency [6] | Potency [12] | Potency [7] | Potency [8] | activity (max response) [10] 1.41% and -0.581%

O=C(O)c1cc(O)c2c(c1)C(=O)c1cccc(O)c1C2=O
inactive: Potency [2] | Potency [3] | Potency [5] | Potency [6] | Potency [12] | Potency [7] | Potency [8] | Potency [9] | activity (max response) [10] 1.15% | Potency [11]
active: Potency [1] 23.5 µM

CCNC(=O)c1noc(-c2cc(C(C)C)c(O)cc2O)c1-c1ccc(CN2CCOCC2)cc1
active: Potency [1] 0.0073 µM | Potency [2] 0.0833 µM | Potency [3] 0.0833 µM | Potency [8] 0.0418 µM | Potency [10] 0.0708 µM

O=S(=O)(c1cccc2cnccc12)N1CCCNCC1
inactive: Potency [1] | Potency [2] | Potency [3] | Potency [12] | Potency [7] | Potency [9] | activity (max response) [10] 2.02% and -0.384% | Potency [11]

CO[C@H]1C[C@@H]2CC[C@@H](C)[C@@](O)(O2)C(=O)C(=O)N2CCCC[C@@H]2C(=O)O[C@H]([C@@H](C)C[C@@H]2CC[C@H](O)[C@H](OC)C2)CC(=O)[C@H](C)C=C(C)[C@@H](O)[C@@H](OC)C(=O)[C@H](C)C[C@H](C)C=CC=CC=C1C
inactive: Potency [2] | Potency [3] | Potency [4]
active: Potency [1] 10.5 µM | Potency [11] 28.2 µM

NC(=O)c1ccc(N(C(N)=O)c2c(F)cccc2F)nc1-c1ccc(F)cc1F
inactive: Potency [2] | Potency [3] | Potency [5] | Potency [6] | Potency [12] | Potency [8] | activity (max response) [10] -4.37% | Potency [11]
10.3 µM (active) and inactive: Potency [1]

C[C@@H]1CN(CC(=O)N2CC(C)(C)c3ncc(Cc4ccc(F)cc4)cc32)[C@@H](CN2CCOC[C@H]2C)CN1
inactive: Potency [2] | Potency [5] | Potency [6] | Potency [12] | Potency [7] | Potency [9] | activity (max response) [10] -27%
active: Potency [1] 0.468 µM | Potency [3] 20.9 µM

COc1cc(Nc2nc3ccccc3nc2NS(=O)(=O)c2ccc(NC(=O)c3ccc(C)c(OC)c3)cc2)cc(OC)c1
inactive: Potency [2] | activity (max response) [10] 11.3% | Potency [11]
active: Potency [1] 18.6 µM | Potency [3] 7.43 µM | Potency [5] 5.9 µM | Potency [6] 14.8 µM

N#CC(c1ccc(Cl)cc1)c1c(Cl)cc(-n2ncc(=O)[nH]c2=O)cc1Cl (stereo unspecified)
inactive: Potency [2] | Potency [3] | Potency [4] | Potency [12] | Potency [7] | Potency [8] | Potency [9]
active: Potency [1] 26.3 µM

Cc1cccc(-c2nn(C(=S)Nc3ccccc3)cc2-c2ccnc3ccccc23)n1
inactive: Potency [2] | Potency [3] | Potency [4] | Potency [12] | Potency [7]
active: Potency [1] 18.6 µM

CN1CCC(CNc2ccc3ncc(-c4cccc(OC(F)(F)F)c4)n3n2)CC1
active: Potency [1] 41.1 nM and 132 nM | Potency [2] 23.5 µM | Potency [3] 23.5 µM | Potency [4] 18.7 µM | Potency [7] 5.9 µM | Potency [8] 4.69 µM | Potency [9] 1.32 µM | Potency [10] 15.8 µM | Potency [11] 8.91 µM

COc1cc([C@@H]2c3cc4c(cc3[C@H](O)[C@H]3COC(=O)[C@@H]23)OCO4)cc(OC)c1OC
active: Potency [1] 0.372 µM | Potency [2] 0.418 µM | Potency [3] 0.526 µM | Potency [5] 0.332 µM | Potency [6] 0.469 µM | Potency [12] 0.372 µM | Potency [7] 0.296 µM | Potency [8] 0.296 µM | Potency [9] 0.264 µM | Potency [10] 0.631 µM | Potency [11] 0.501 µM

Reference: PubChem BioAssay (NCATS)
